Compound activity as filed in PubChem BioAssay.
An excerpt weighted towards active compounds, which were near 3.4% of everything screened.
FBW7 activator: activators of human E3 ligase FBW7; Q969H0; AlphaScreen FBW7–phospho-cyclin E peptide binding, activator screen; normalized activity (activation), % at 26.1 µM; 0.13% of 650,000 active; in the data active = normalized activity above about 1.9%;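 also: purified mutant Fbw7 with reduced substrate affinity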
MITF inh: blocks human microphthalmia-associated transcription factor. AlphaScreen MITF homodimerization, bead proximity signal. 0.91% of 650,000 active. inhibition, % at 2.6 µM; in the data active = inhibition above about 50%;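 also: 0% = vehicle wells with protein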
TEAD-YAP inh: TEAD-YAP interaction inhibition. HEK-TIYL cells, TEAD-Gal4/YAP UAS-luciferase luminescence. inhibition, % at 9.12 µM. 1.4% of 640,000 active. AID 1259422; in the data active = inhibition above about 32%;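 also: 0% = median of test compound wells and 100% = reference inhibitor wells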
GPR151 activ: activates the human receptor GPR151; 1% of 650,000 active; activation, % at 11.2 µM; Q8TDV0; PathHunter beta-arrestin GPR151 cells, luminescence; in the data active = activation above about 4.9%;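 also: 0% = median of compound wells and 100% = cells with positive control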
Target sequence (Q8TDV0 whole entry, looked up): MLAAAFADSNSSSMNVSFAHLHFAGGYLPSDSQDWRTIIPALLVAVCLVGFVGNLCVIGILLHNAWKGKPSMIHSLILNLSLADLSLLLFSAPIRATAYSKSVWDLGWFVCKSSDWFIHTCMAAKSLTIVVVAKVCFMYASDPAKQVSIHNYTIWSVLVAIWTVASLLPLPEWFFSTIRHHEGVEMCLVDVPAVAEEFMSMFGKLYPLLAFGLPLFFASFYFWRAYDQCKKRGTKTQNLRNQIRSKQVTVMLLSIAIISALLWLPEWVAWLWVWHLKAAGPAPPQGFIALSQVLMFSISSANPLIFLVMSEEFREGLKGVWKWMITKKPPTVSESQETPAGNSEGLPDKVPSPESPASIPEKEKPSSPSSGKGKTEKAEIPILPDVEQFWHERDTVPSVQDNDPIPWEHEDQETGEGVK
GPR151 confirm: human GPR151 activation, confirmation screen | shares compounds with GPR151 activ | GPR151 PathHunter beta-arrestin cells, luminescence, 90 min; % of EA-reagent control over plate median | activation, % at 11.2 µM | 6,700 tested, under 10 active;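 active = mean percent activation across replicates above the confirmation screen cutoff of 4.91%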
GPR119 counter: GPR119 activation, counter-screen for GPR151 activators | shares compounds with GPR151 activ | GPR119 PathHunter beta-arrestin cells, luminescence, 90 min; 0 = compound-well median, 100 = enzyme-acceptor control | activation, % at 11.2 µM | 0.3% of 6,700 active;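 active = mean percent activation in the counterscreen above 29.09%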;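 also: counterscreen on off-target GPR119 to flag nonselective hits from the GPR151 activator screen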
* hit, by the source's call; x = not tested or not shown.

SMILES	FBW7 activator	MITF inh	TEAD-YAP inh	GPR151 activ	GPR151 confirm	GPR119 counter
COc1ccc(C)cc1-n1cnc2cc(C(=O)O)ccc21	0	4	-4	7.7*	-1	3
CS(=O)(=O)c1cnc(-c2ccncc2)nc1-c1ccc(C(F)(F)F)cc1	0	8	-5	-2	x	x
O=C(c1ccccc1)N1CCN(C(=O)c2cccc(F)c2)CC1	0	-5	17	0	x	x
O=C1CCCN1CCCNc1nc2ccccc2c2nc(-c3cccnc3)nn12	0	10	20	6.3*	1	15
Cc1ccc(N2C(=O)CN(S(C)(=O)=O)CC2(C)C(=O)NC2CCCCC2)cc1C (stereo unspecified)	0	3	1	5.1*	1	-9
COc1ccc2c(c1)O[C@H](c1ccc3c(c1)OCO3)C(OC(=O)NCc1ccc3c(c1)OCO3)C2=O (stereo partly specified)	0	3	x	10*	1	1
Cc1cc2c(c(-c3ccc(C(N)=O)cn3)c1)OC(CNC(=O)C13CC4CC(CC(C4)C1)C3)C2 (stereo unspecified)	0	-9	0	7.1*	0	-3
Cc1cccc(Oc2ccc(NC(=O)c3ccccc3C(=O)O)cc2)c1C	0	0	5	2	x	x
O=C(Nc1cccc(-c2nc3ccccc3s2)c1)c1ccccc1[N+](=O)[O-]	0	-3	-33	1	x	x
Brc1ccc2[nH]c3ccccc3c2c1	0	-2	-5	4	x	x
COC(=O)CSC1=C(C#N)C(c2ccccc2)C(C(=O)Nc2ccccc2)=C(C)N1 (stereo unspecified)	0	-5	-8	5.7*	-1	-4
CC(=O)Nc1ccc(Nc2cc(C)nc(Nc3ccccc3)n2)cc1	0	6	-17	0	x	x
Cc1cc(C(=O)COC(=O)c2cc(=O)c3ccccc3o2)c(C)n1Cc1cccs1	0	3	2	-1	x	x
COc1ccccc1N=C1SC(CC(=O)Nc2cccc([N+](=O)[O-])c2)C(=O)N1C (stereo unspecified)	0	-3	-6	14*	-1	-7
Cc1ccc(C(=O)N2CCN(Cc3ccc4c(c3)OCO4)CC2)o1	0	5	2	10*	0	-12
COC(=O)CN1C(=O)S/C(=C/c2ccc(OCC(=O)O)cc2)C1=O	0	13	8	9.8*	1	5
COc1cccc(C2=CC(c3ccc(OC(F)F)cc3)n3ncnc3N2)c1 (stereo unspecified)	1	3	-52	-1	x	x
COc1ccc(-n2nc(C(=O)NCC(=O)N3CCCC3)c3ccccc3c2=O)c(OC)c1	0	17	-2	-1	x	x
COc1ccc(OC)c(C=C2C(=O)OC(C)(c3ccccc3)OC2=O)c1 (stereo unspecified)	0	22	-8	1	x	x
Fc1ccccc1-c1nn2c(Cc3ccccc3)nnc2s1	0	-3	4	8.2*	0	-2
Oc1ccc(/C=N/N2CCN(Cc3ccccc3)CC2)cc1O	0	35	5	0	x	x
CCCNC(=O)CCCOc1ccc(Cl)cc1Cl	0	12	-4	13*	-1	3
[O-][n+]1ccccc1SSc1cccc[n+]1[O-]	0	1	96*	6.9*	-1	-14
COC(=O)C(C)Oc1ccc(/C=C2\Oc3cc(OC)ccc3C2=O)cc1OC (stereo unspecified)	0	-4	4	8.8*	0	10
Cc1ccc(NC(=O)CSc2ncc(-c3ccc(F)cc3)o2)cc1	0	-3	-5	-2	x	x
SMILES	FBW7 activator	MITF inh	TEAD-YAP inh	GPR151 activ	GPR151 confirm	GPR119 counter
C=C/C(OC)=C(\C=C(/C)Cl)N(C(=O)NCc1ccccc1)C1=NCCCS1	0	2	-7	0	x	x
Cc1cc(=O)n2c(c1C#N)SCCC2	0	-5	-8	0	x	x
O=C1c2cccc3cccc(c23)C(=O)N1CCN1CCN(CCc2ccccc2)CC1	0	18	0	0	x	x
Cc1ccsc1/C=C(/C#N)C(=O)NCc1ccccc1	0	8	-11	-1	x	x
Cc1csc(NC(=O)C(Cc2c[nH]c3ccccc23)NC(=O)OCC(C)C)n1 (stereo unspecified)	0	5	19	1	x	x
CCOc1ccc(NC(=O)CSc2nc(NCCc3ccccc3)c3ccccc3n2)cc1	0	4	3	6.0*	0	7
COC(=O)C(CCSC)NC(=O)c1ccccc1F (stereo unspecified)	1	11	-1	6.9*	0	-4
CCOC(=O)C1=C(C)OC(N)=C(C#N)C1c1ccccc1C(F)(F)F (stereo unspecified)	0	3	0	7.1*	0	-5
CC1CN(C(=O)N2CCC(C(=O)NCc3ccc(F)cc3)CC2)c2cc(Cl)ccc2O1 (stereo unspecified)	1	8	6	-3	x	x
CCOc1cc(/C=N/NC(=O)c2nnn(-c3nonc3N)c2CC)ccc1O	0	11	14	6.9*	0	-1
CCC(C)c1ccc(NC(=O)CSc2nnnn2-c2ccc(OC)cc2)cc1 (stereo unspecified)	1	13	6	5.6*	1	0
CCOC(=O)c1sc2nccc3c2c1N=CN3c1ccccc1	0	11	-13	5.3*	0	0
FC(F)(F)c1cccc(-c2nc3ccccc3nc2-c2ccccc2)c1	0	1	7	0	x	x
C/C(=N\NC(=O)c1n[nH]c2c1CCCC2)c1ccc(O)cc1	0	6	24	-1	x	x
CC(=O)Nc1ccc(S(=O)(=O)Nc2nnc(-c3ccc(F)cc3)s2)cc1	0	0	-7	6.7*	2	7
CC1(C(=O)NC2CCCCCC2)CN(S(C)(=O)=O)CC(=O)N1c1ccc(Cl)cc1 (stereo unspecified)	0	0	-3	7.7*	-1	-12
Cc1ccc(C(=O)O)cc1-c1ccc(/C=C2/SC(=O)NC2=O)o1	0	8	-5	1	x	x
Clc1ccc(CN2CCC(N3CCCCC3)CC2)cc1	0	-12	-2	1	x	x
CC(=O)N1CC(C)Sc2cc(S(=O)(=O)N3CCCCC3)ccc21 (stereo unspecified)	0	5	5	2	x	x
CN1CCN(CCCCOc2cccc(C(F)(F)F)c2)CC1	0	24	1	0	x	x
COc1ccccc1/C=N/NC(=O)C(C)Nc1ccccc1C (stereo unspecified)	0	7	6	0	x	x
C=CCn1c(=O)c(CNCCc2n[nH]c(C)n2)cc2cc3c(cc21)CCC3	0	5	1	1	x	x
O=C(CN1CCN(Cc2ccccc2)CC1)Nc1ccccc1	1	1	-5	3	x	x
COc1ccc(NC(=O)CSc2ncn[nH]2)cc1	0	-28	2	-3	x	x
